This note sets out measurements from PubChem BioAssay.

One may read the inhibition as the relative decrease from the control value, in per cent.

Experiment [1] can be described thus: antimalarial activity against Dd2 strain (AID 2302;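 active = growth inhibition above 50% at the single 2 µM test dose, taken to imply half-maximal potency below 2 µM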;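 also: 0% = DMSO untreated growth and 100% = chloroquine plus artemisinin killed control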). The conditions noted are these: P. falciparum Dd2 in RBCs, LDH growth readout, 72 h; at 2 µM; stronger effect = higher value.
A short description of experiment [2]: HepG2 cytotoxicity, primary screen, cytotoxicity control for P. falciparum antimalarial project, cell-based, ATP luminescence (AID 2303;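 active = inhibition above 50%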;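 also: 0% = DMSO wells and 100% = digitonin-killed cells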). The conditions noted are these: HepG2 viability, 24-48 h, at 10 µM, stronger effect = higher value.
In experiment [3] the target is L-lactate dehydrogenase (Plasmodium falciparum (isolate CDC / Honduras)) (UniProt Q27743). Put plainly: PfLDH activity inhibition – cell lysate, 3D7 strain, counter-screen for P. falciparum growth inhibition project (AID 2304).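 Also: 0% = vehicle and 100% = reference inhibitor.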 The conditions noted are these: P. falciparum 3D7 crude extract, LDH APAD/NBT absorbance; at 2 µM; stronger effect = higher value. In general terms: Counterscreens check selectivity or assay interference.
Chain of L-lactate dehydrogenase (Plasmodium falciparum (isolate CDC / Honduras)) (Q27743 whole entry, looked up): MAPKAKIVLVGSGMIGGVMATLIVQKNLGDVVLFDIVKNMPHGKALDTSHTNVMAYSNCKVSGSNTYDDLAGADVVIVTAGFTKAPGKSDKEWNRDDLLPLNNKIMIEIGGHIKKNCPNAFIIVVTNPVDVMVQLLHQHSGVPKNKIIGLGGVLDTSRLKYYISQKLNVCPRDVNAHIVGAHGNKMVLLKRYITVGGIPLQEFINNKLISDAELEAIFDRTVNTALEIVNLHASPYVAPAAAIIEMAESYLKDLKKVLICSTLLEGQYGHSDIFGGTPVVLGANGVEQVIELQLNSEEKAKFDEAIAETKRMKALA

Experiment [4] can be described thus: inhibition of 3D7 malaria parasite growth – strain 3D7 (AID 2306).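 Also: 0% = DMSO wells and 100% = chloroquine plus artemisinin control wells.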 The conditions noted are these: P. falciparum 3D7 erythrocytic growth, LDH absorbance, 72 h; at 2 µM; stronger effect = higher value.
The target of experiment [5] is Calcium-dependent protein kinase 1 (Plasmodium falciparum (isolate 3D7)) (UniProt P62344). Nature of the experiment: PfCDPK1 kinase inhibitors, biochemical, TCAMS library (AID 1159585; cut-off not given, nearly all actives have IC50 up to about 0.98 µM;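 also: inhibitors leave more ATP so luminescence rises with inhibition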). The conditions noted are these: recombinant PfCDPK1, Kinase-Glo ATP depletion luminescence. A general note: Kinase-Glo measures the ATP left after a reaction by luminescence.
Chain of Calcium-dependent protein kinase 1 (Plasmodium falciparum (isolate 3D7)) (P62344 whole entry, looked up): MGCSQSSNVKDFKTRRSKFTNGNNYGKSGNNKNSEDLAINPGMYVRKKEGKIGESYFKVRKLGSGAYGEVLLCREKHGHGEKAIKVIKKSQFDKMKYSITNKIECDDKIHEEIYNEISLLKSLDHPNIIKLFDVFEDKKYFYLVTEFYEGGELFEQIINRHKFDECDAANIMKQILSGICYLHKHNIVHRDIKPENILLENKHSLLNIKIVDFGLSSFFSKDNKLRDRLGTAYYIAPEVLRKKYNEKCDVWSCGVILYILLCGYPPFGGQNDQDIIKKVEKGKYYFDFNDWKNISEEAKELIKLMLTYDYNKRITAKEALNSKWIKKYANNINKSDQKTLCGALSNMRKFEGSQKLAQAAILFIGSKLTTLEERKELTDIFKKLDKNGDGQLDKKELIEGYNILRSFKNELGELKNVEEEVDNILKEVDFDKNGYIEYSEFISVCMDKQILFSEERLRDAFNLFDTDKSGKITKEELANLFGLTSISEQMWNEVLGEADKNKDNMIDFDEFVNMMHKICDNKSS
The target of experiment [6] is Plasmodium falciparum protein kinase 6 (PK6, PF3D7_1337100) (UniProt Q8IDW1). Put plainly: PfPK6 kinase inhibitors, biochemical, TCAMS library (AID 1159586). The conditions noted are these: recombinant PfPK6, Kinase-Glo ATP depletion luminescence.
Chain of Plasmodium falciparum protein kinase 6 (PK6, PF3D7_1337100) (Q8IDW1 1-305): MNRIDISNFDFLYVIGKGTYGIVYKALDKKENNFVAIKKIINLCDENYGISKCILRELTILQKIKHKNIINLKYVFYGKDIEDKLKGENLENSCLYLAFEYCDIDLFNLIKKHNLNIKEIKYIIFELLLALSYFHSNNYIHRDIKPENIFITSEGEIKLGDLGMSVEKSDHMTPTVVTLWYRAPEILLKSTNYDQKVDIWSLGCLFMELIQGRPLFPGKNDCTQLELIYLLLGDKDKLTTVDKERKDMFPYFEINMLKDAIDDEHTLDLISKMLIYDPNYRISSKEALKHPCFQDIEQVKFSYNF
Experiment [7] deals with Protein kinase 7 (PK7), Plasmodium falciparum 3D7 (PF3D7_0213400) (UniProt Q7YTF7). Nature of the experiment: inhibition of Plasmodium PK7 catalytic activity – biochemical, TCAMS antimalarial set, Kinase-Glo luminescence (AID 1159587). Conditions: recombinant PfPK7, Kinase-Glo ATP depletion luminescence.
Chain of Protein kinase 7 (PK7), Plasmodium falciparum 3D7 (PF3D7_0213400) (Q7YTF7 1-343): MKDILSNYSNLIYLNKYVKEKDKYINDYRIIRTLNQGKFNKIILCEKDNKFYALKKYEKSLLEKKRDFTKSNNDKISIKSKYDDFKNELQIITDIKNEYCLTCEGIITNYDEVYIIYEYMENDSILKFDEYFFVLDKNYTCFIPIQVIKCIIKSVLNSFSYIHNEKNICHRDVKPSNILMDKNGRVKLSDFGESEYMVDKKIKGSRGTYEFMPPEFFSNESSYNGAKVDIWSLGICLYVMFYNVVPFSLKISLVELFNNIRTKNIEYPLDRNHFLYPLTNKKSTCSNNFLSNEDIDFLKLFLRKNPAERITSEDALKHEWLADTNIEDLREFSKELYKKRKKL
Experiment [8] concerns the target Calcium-dependent protein kinase 4 (Plasmodium falciparum (isolate 3D7)) (UniProt Q8IBS5). Nature of the experiment: PfCDPK4 kinase inhibitors, biochemical, TCAMS library (AID 1159588; cut-off not given, nearly all actives have IC50 up to about 0.91 µM). Conditions: recombinant PfCDPK4, Kinase-Glo ATP depletion luminescence.

Structures are written as SMILES. Values without a mark were called inactive. For some of these results: Results with a measured potency or affinity are listed apart. Calls of active or inactive are those of the source. Unless noted, no rule for the calls is given here.

Chain of Calcium-dependent protein kinase 4 (Plasmodium falciparum (isolate 3D7)) (Q8IBS5 whole entry, looked up): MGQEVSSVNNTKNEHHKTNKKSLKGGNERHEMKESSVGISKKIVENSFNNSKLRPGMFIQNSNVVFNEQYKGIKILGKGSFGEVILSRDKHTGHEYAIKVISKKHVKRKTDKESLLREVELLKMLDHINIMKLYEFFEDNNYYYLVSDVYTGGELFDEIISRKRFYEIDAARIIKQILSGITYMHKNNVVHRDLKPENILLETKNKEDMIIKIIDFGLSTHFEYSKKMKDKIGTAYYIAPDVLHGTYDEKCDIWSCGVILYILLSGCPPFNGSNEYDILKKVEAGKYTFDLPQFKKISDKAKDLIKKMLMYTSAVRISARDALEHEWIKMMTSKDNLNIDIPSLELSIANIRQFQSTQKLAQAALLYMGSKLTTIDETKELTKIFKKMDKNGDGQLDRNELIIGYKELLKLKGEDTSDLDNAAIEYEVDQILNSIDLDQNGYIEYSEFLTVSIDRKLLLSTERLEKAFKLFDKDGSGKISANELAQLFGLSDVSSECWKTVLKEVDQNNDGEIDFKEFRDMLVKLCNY

Take `O=C(NCC1CCC1)c1cnc(Nc2cccc(Cl)c2)nc1N1CCC1`: the results for the growth inhibition in experiment [1] and in experiment [4] were 75% (active) and 98% (active), respectively. For the same molecule, the inhibition in experiment [2] is 21%; in experiment [3] it was 2%. In addition, the outcome in experiment [5], in experiment [6], in experiment [7] and in experiment [8] was inactive.

`COc1cc(NC(=O)/C=C/c2cccc3cc[nH]c23)ccc1OCCN(C(C)C)C(C)C`: the growth inhibition in experiment [1] was 51% (active); in experiment [4], 99% (active). The inhibition is 11% in experiment [2] and 5% in experiment [3]. The result in experiment [5], in experiment [6], in experiment [7] and in experiment [8] was inactive.

In the case of `Oc1ccc(CCNc2nc(NCCCOc3ccccc3-c3ccc(C(F)(F)F)cc3)nc(N3CCNCC3)n2)cc1`, the growth inhibition is 49% in experiment [1] and 101% (active) in experiment [4]. Also, the inhibition was 64% (active) in experiment [2] and 0% in experiment [3]. The result in experiment [5], in experiment [6], in experiment [7] and in experiment [8] was inactive.

Take `Cc1cccc(-c2ccc(NC(=O)C3CCN(Cc4cccc(O)c4)CC3)cc2)c1`: the growth inhibition in experiment [1] is 64% (active); in experiment [4], 92% (active). Moreover, the inhibition was 21% in experiment [2] and 0% in experiment [3]. Besides, the result in experiment [5], in experiment [6], in experiment [7] and in experiment [8] was inactive.

Consider `Cc1sc2nc(CSc3ccccc3)nc(N3CCN(CC(=O)NC4CC4)CC3)c2c1C`, for which the growth inhibition was 95% (active) in experiment [1] and 96% (active) in experiment [4]. The inhibition is 2% in experiment [2] and 1% in experiment [3]. Further, the result in experiment [5], in experiment [6], in experiment [7] and in experiment [8] was inactive.

As for `CCNc1cc(C(=O)N[C@@H](Cc2ccccc2)[C@H](O)CNC2CCSCC2)cc(N2CCCC2=O)c1`, the growth inhibition in experiment [1] is 98% (active); in experiment [4], 99% (active). Moreover, the inhibition in experiment [2] was 0%; in experiment [3], -1%. For the same molecule, the result in experiment [5], in experiment [6], in experiment [7] and in experiment [8] was inactive.

Consider `Cc1cc2nc(-c3ccc(OCC(=O)NCc4ccc(C(C)(C)C)cc4)cc3)[nH]c2cc1C`, for which the growth inhibition is 0% in experiment [1] and 94% (active) in experiment [4]. Also, the inhibition in experiment [2] is 11%; in experiment [3] it was 2%. Further, the outcome in experiment [5], in experiment [6], in experiment [7] and in experiment [8] was inactive.

Regarding `COc1ccc2nccc([C@H](O)CN3CCC(NCc4cc(C)c5c(c4)OCCO5)CC3)c2n1`, the growth inhibition in experiment [1] is 35%; in experiment [4], 96% (active). The inhibition was 12% in experiment [2] and 3% in experiment [3]. The result in experiment [5], in experiment [6], in experiment [7] and in experiment [8] was inactive.

On to `O=C(NCCCCN1CCC(c2ccc3ccccc3c2O)CC1)c1ccc(-c2ccc(Cl)cc2)cc1`, for which the figures for the growth inhibition in experiment [1] and in experiment [4] were 99% (active) and 101% (active), respectively. Further, the inhibition in experiment [2] was 84% (active); in experiment [3], -2%. Besides, the outcome in experiment [5], in experiment [6], in experiment [7] and in experiment [8] was inactive.

In the case of `c1cncc(CCNCc2ccc(-c3ccc(CNC4Cc5ccccc5C4)cc3)cc2)c1`, the figures for the growth inhibition in experiment [1] and in experiment [4] were 29% and 92% (active), respectively. Moreover, the inhibition in experiment [2] is 32%; in experiment [3], 1%. Further, the result in experiment [5], in experiment [6], in experiment [7] and in experiment [8] was inactive.

In the case of `CCCCCCOc1ccc(C(=O)N[C@H]2CCN(CCCCCNC(=O)/C=C/c3ccc(Cl)c(Cl)c3)C2)cc1`, the growth inhibition is 25% in experiment [1] and 99% (active) in experiment [4]. Also, the inhibition was 10% in experiment [2] and -5% in experiment [3]. The result in experiment [5], in experiment [6], in experiment [7] and in experiment [8] was inactive.

Turning to `COC[C@H]1CCCN1Cc1ccc(-c2ccc(-c3nc4ccccc4[nH]3)s2)cc1`, the results for the growth inhibition in experiment [1] and in experiment [4] were 58% (active) and 95% (active), respectively. Moreover, the inhibition in experiment [2] is 18%; in experiment [3] it was -2%. For the same molecule, the outcome in experiment [5], in experiment [6], in experiment [7] and in experiment [8] was inactive.

As for `C[C@@H]1CN(c2ccnc3ccc(Sc4ccc(Oc5ccccc5)cc4)cc23)C[C@H](C)N1`, the growth inhibition in experiment [1] was 99% (active); in experiment [4], 100% (active). Further, the inhibition in experiment [2] is 33%; in experiment [3], 7%. The outcome in experiment [5], in experiment [6], in experiment [7] and in experiment [8] was inactive.

Regarding `COc1ccc(C(=O)Nc2cc(Cl)c3c(c2)C2CCCN2CC3)cc1C(F)(F)F` (stereo not given), the growth inhibition is 33% in experiment [1] and 99% (active) in experiment [4]. For the same molecule, the inhibition in experiment [2] is 35%; in experiment [3] it was -1%. For the same molecule, the outcome in experiment [5], in experiment [6], in experiment [7] and in experiment [8] was inactive.

For the molecule `CC(=O)Nc1ncc(C(=O)Nc2cccc(-c3ccc(-c4nc5c(C)cccc5[nH]4)cc3)c2)s1`, the growth inhibition in experiment [1] is 78% (active); in experiment [4] it was 101% (active). The inhibition in experiment [2] is 69% (active); in experiment [3], 3%. The outcome in experiment [5], in experiment [6], in experiment [7] and in experiment [8] was inactive.

With `O=C(Nc1cccc(C(F)(F)F)c1)NC1CCN(c2ccnc3ccccc23)C1` (stereo not given), the growth inhibition in experiment [1] is 69% (active); in experiment [4] it was 101% (active). Besides, the results for the inhibition in experiment [2] and in experiment [3] were 23% and -2%, respectively. For the same molecule, the result in experiment [5], in experiment [6], in experiment [7] and in experiment [8] was inactive.

Regarding `CN(C)Cc1cc2c(O)c(Cc3ccccc3)ccc2o1`, the growth inhibition is 69% (active) in experiment [1] and 85% (active) in experiment [4]. Besides, the figures for the inhibition in experiment [2] and in experiment [3] were 3% and -8%, respectively. Also, the result in experiment [5], in experiment [6], in experiment [7] and in experiment [8] was inactive.

On to `Cc1cccc2[nH]c(-c3cccc(-c4ccc(NC(=O)C(=O)c5cccn5C)cc4)c3)nc12`, for which the growth inhibition is 46% in experiment [1] and 101% (active) in experiment [4]. Moreover, the inhibition in experiment [2] is 45%; in experiment [3] it was -1%. The result in experiment [5], in experiment [6], in experiment [7] and in experiment [8] was inactive.

Turning to `COc1ccc(-c2nc3cccnc3n2CC(=O)Nc2cc(Cl)c(Cl)cc2Cl)c(OC)c1`, the growth inhibition in experiment [1] was 17%; in experiment [4], 100% (active). The inhibition in experiment [2] is 99% (active); in experiment [3], 1%. Also, the outcome in experiment [5], in experiment [6], in experiment [7] and in experiment [8] was inactive.

`COc1nc2c(CCN3CCC(NCc4ccc5c(c4)NCCO5)CC3)c(Cl)cnc2cc1F`: the growth inhibition in experiment [1] was 98% (active); in experiment [4], 102% (active). Further, the results for the inhibition in experiment [2] and in experiment [3] were 23% and 1%, respectively. Moreover, the result in experiment [5], in experiment [6], in experiment [7] and in experiment [8] was inactive.
